Data: PubChem BioAssay (EPA / NIEHS)
Values joined by “and” are separate entries in the source; they are usually repeats but may differ in a detail not shown here. Equal entries are not always repeated. Some compounds were tested as several samples or in several runs, with calls that do not always agree. Active and inactive are the calls of the source. The calls were made as follows: active = hit-call score of the fitted dose curve at least 0.9, where 1 is the maximum; inactive = score below 0.9.

What was measured:
[1] = read-out: Vascular cell adhesion molecule 1 (VCAM1), VCAM1 (gene 7412); assay: BSK_BF4T_VCAM1: BioMAP Diversity Plus: BF4T Assay for Vascular cell adhesion molecule 1 (VCAM1) Biomarker Activity (AID 2284249); details: primary human bronchial epithelial cells with fibroblasts
In short: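 Cell-surface VCAM-1 quantified by ELISA after 24 h chemical exposure of human bronchial epithelial/dermal fibroblast co-cultures, with SRB staining in parallel wells for cytotoxicity; DMSO baseline, positive-direction fitting.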

[2] = read-out: Collagen I, COL1A1 (gene 1277); assay: BSK_hDFCGF_CollagenI: BioMAP Diversity Plus: hDFCGF Assay for Collagen I Biomarker Activity (AID 2284250); details: primary human foreskin fibroblasts
In short: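 Readout: Collagen I by ELISA after 24 h compound treatment of primary human foreskin fibroblasts. Endpoint analysed for increases relative to DMSO; total protein by SRB in parallel wells flagged cytotoxicity.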

[3] = read-out: Interferon-inducible T-cell alpha chemoattractant (ITAC), CXCL11 (gene 6373); assay: BSK_hDFCGF_ITAC: BioMAP Diversity Plus: hDFCGF Assay for Interferon-inducible T-cell alpha chemoattractant (ITAC) Biomarker Activity (AID 2284251); details: primary human foreskin fibroblasts
In short: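 Measured by ELISA, the chemokine level serves as the endpoint in human skin fibroblast primary cultures 24 h after compound addition. Increases relative to DMSO-treated wells define activity.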

[4] = read-out: Plasminogen activator inhibitor-1 (PAI1), SERPINE1 (gene 5054); assay: BSK_KF3CT_PAI1: BioMAP Diversity Plus: KF3CT Assay for Plasminogen activator inhibitor-1 (PAI1) Biomarker Activity (AID 2284252); details: primary human keratinocytes with fibroblasts
In short: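 In this co-culture of primary human keratinocytes and foreskin fibroblasts, PAI-1 was measured by ELISA at 24 h and fitted upward from DMSO.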

[5] = read-out: Monocyte Chemoattractant Protein-1 (MCP1), CCL2 (gene 6347); assay: BSK_IMphg_MCP1: BioMAP Diversity Plus: IMphg Assay for Monocyte Chemoattractant Protein-1 (MCP1) Biomarker Activity (AID 2284253); details: primary human endothelial cells with macrophages
In short: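 ELISA readout of MCP-1 at 24 hours in IMphg co-cultures of venular endothelial cells and macrophages, normalised to DMSO; parallel cultures stained with sulforhodamine B for overt cytotoxicity.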

[6] = read-out: Interleukin-8 (IL8), CXCL8 (gene 3576); assay: BSK_KF3CT_IL8: BioMAP Diversity Plus: KF3CT Assay for Interleukin-8 (IL8) Biomarker Activity (AID 2284254); details: primary human keratinocytes with fibroblasts
In short: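 IL-8 read-out: ELISA, 24 h post-dose, human skin primary co-culture (keratinocytes + foreskin fibroblasts). DMSO = baseline; positive-direction fit.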

[7] = read-out: Macrophage Inflammatory Protein-1 Alpha (MIP1a), CCL3 (gene 6348); assay: BSK_IMphg_MIP1a: BioMAP Diversity Plus: IMphg Assay for Macrophage Inflammatory Protein-1 Alpha (MIP1a) Biomarker Activity (AID 2284255); details: primary human endothelial cells with macrophages
In short: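 MIP-1a protein levels were quantified by ELISA after 24 h treatment of human endothelial cell–macrophage co-cultures, compared with DMSO. Parallel cultures were fixed with TCA and stained with 0.1% SRB to gauge overt cytotoxicity.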

[8] = read-out: Plasminogen activator inhibitor-1 (PAI1), SERPINE1 (gene 5054); assay: BSK_MyoF_PAI1: BioMAP Diversity Plus: MyoF Assay for Plasminogen activator inhibitor-1 (PAI1) Biomarker Activity (AID 2284256); details: primary human lung fibroblasts
In short: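 MyoF lung fibroblasts, human primary; compound 24 h; PAI-1 ELISA; positive-direction fit vs DMSO baseline; parallel SRB total-protein staining for cytotoxicity.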

CD69, CD69 (gene 969) = assay: BSK_IMphg_CD69: BioMAP Diversity Plus: IMphg Assay for CD69 Biomarker Activity (AID 2284257); details: primary human endothelial cells with macrophages
In short: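 Readout is ELISA for CD69 in primary human venular endothelial cell/macrophage co-culture, taken at 24 h post-dosing. SRB staining of parallel cultures gauged overt cytotoxicity; signal increase versus DMSO defined activity.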

[9] = read-out: Eotaxin 3, CCL26 (gene 10344); assay: BSK_BF4T_Eotaxin3: BioMAP Diversity Plus: BF4T Assay for Eotaxin 3 Biomarker Activity (AID 2284258); details: primary human bronchial epithelial cells with fibroblasts
In short: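 ELISA measurement of Eotaxin-3 after 24 h chemical exposure in a bronchial epithelial/dermal fibroblast co-culture, with DMSO as baseline. Parallel SRB staining (0.1% SRB after 10% TCA fixation, 560 nm) flagged overt cytotoxicity.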

Measured: AC50

OCCCCC(F)(F)C(F)(F)C(F)(F)C(F)(F)F
inactive: all assays above

CCOC(=O)CC(=O)C(F)(F)C(F)(F)F
inactive: all assays above

C=C(C)C(=O)OCC(F)(F)C(F)(F)C(F)(F)C(F)F
inactive: [1] | [2] | [3] | [4] | [5] | [6] | [7] | [8] | CD69, CD69 (gene 969) | [9]
active: [3] 7.82 µM | [8] 222 nM

O=C(O)C(F)(F)C(F)(F)C(F)(F)C(=O)O
inactive: all assays above

C=CC(=O)OCC(F)(F)C(F)(F)C(F)(F)COC(=O)C=C
inactive: [2]
active: [1] 7.91 µM and 8.05 µM | [3] 733 nM and 1.58 µM | [4] 22.7 µM and 21.2 µM | [5] 37.9 µM and 36.8 µM | [6] 14.7 µM and 14.9 µM | [7] 47.1 µM and 48 µM | [8] 14.2 µM and 14.7 µM | CD69, CD69 (gene 969) 54.8 µM and 44 µM | [9] 14.8 µM and 17 µM

C=CC(=O)OCC(F)(F)C(F)(F)C(F)(F)C(F)(F)C(F)(F)C(F)(F)C(F)(F)C(F)F
active: [3] 30 µM
inactive: all other assays above

NC(=O)C(F)(F)C(F)(F)C(F)(F)C(F)(F)C(N)=O
inactive: all assays above

O=C(O)CCC(F)(F)C(F)(F)C(F)(F)C(F)(F)C(F)(F)C(F)(F)C(F)(F)F
inactive: [1] | [2] | [3] | [4] | [5] | [6] | [8] | CD69, CD69 (gene 969) | [9]
active: [6] 4.26 µM | [7] 1.39 µM and 1.57 µM | [9] 726 nM

O=C(Cl)C(F)(F)C(F)(F)C(F)(F)C(F)(F)C(F)(F)C(F)(F)C(F)(F)F
inactive: [1] | [2] | [3] | [4] | [5] | [6] | [7] | [8] | CD69, CD69 (gene 969) | [9]
active: [5] 52.9 µM | [7] 237 nM

OCC(F)(F)C(F)(F)C(F)(F)C(F)(F)C(F)(F)C(F)(F)C(F)(F)C(F)(F)CO
active: [1] 12 µM | [3] 44.9 µM and 43 µM | [4] 54.3 µM and 48.3 µM | [5] 50.4 µM and 51.3 µM | [6] 47.4 µM and 50.4 µM | [7] 50 µM and 51.6 µM | CD69, CD69 (gene 969) 54.4 µM and 42.6 µM | [9] 15.3 µM and 16.6 µM
inactive: [1] | [2] | [8]

NCC(F)(F)C(F)(F)C(F)(F)C(F)(F)C(F)(F)C(F)(F)F
inactive: all assays above

OCC(O)CC(F)(F)C(F)(F)C(F)(F)C(F)(F)F (stereo not drawn)
inactive: all assays above

COC(F)(C(F)F)C(F)(F)F (stereo not drawn)
inactive: all assays above

CCN(CCO)S(=O)(=O)C(F)(F)C(F)(F)C(F)(F)C(F)(F)C(F)(F)C(F)(F)C(F)(F)C(F)(F)F
active: [3] 34.8 µM and 24.3 µM | [4] 17.7 µM and 8.86 µM | [6] 5.61 µM | [7] 1.54 µM and 12.7 µM | [8] 55100 nM | CD69, CD69 (gene 969) 6.74 µM
inactive: [1] | [2] | [5] | [6] | [8] | CD69, CD69 (gene 969) | [9]

NS(=O)(=O)C(F)(F)C(F)(F)C(F)(F)C(F)(F)C(F)(F)C(F)(F)F
active: [1] 19.8 µM and 21.1 µM | [3] 43.1 µM and 39.1 µM | [5] 22.3 µM | CD69, CD69 (gene 969) 21.7 µM and 30 µM
inactive: [2] | [4] | [5] | [6] | [7] | [8] | [9]

O=S(=O)(OCC(F)(F)F)C(F)(F)C(F)(F)C(F)(F)C(F)(F)F
active: [3] 30 µM | [7] 21 µM and 5.95 µM
inactive: all other assays above

C[Si](Cl)(Cl)CCC(F)(F)C(F)(F)C(F)(F)C(F)(F)C(F)(F)C(F)(F)F
active: [3] 1.49 µM
inactive: [1] | [2] | [3] | [4] | [5] | [6] | [7] | [8] | CD69, CD69 (gene 969) | [9]

O=C(F)C1(F)C(F)(F)C(F)(F)C(F)(F)C(F)(F)C1(F)F
inactive: all assays above

O=S(=O)(O)CCC(F)(F)C(F)(F)C(F)(F)C(F)(F)F
inactive: [1] | [2] | [3] | [4] | [5] | [6] | [7] | [8] | CD69, CD69 (gene 969) | [9]
active: [3] 0.931 µM

NCC(F)(F)C(F)(F)C(F)(F)C(F)(F)C(F)(F)C(F)(F)C(F)(F)C(F)(F)F
inactive: all assays above

O=C(O)C(F)(F)C(F)(F)C(F)(F)C(F)(F)C(F)(F)C(F)(F)C(F)F
inactive: [1] | [2] | [3] | [4] | [5] | [6] | [7] | [8] | CD69, CD69 (gene 969) | [9]
active: [3] 0.577 µM | [6] 17.2 µM

FC(F)(F)C(F)(F)C(F)(F)CC1CO1 (stereo not drawn)
inactive: [1] | [2] | [3] | [4] | [5] | [6] | [7] | [8] | CD69, CD69 (gene 969) | [9]
active: [3] 5.97 µM

O=S(=O)(Cl)C(F)(F)C(F)(F)C(F)(F)C(F)(F)C(F)(F)C(F)(F)C(F)(F)C(F)(F)F
inactive: [1] | [2] | [3] | [5] | [6] | [7] | [8] | CD69, CD69 (gene 969)
active: [1] 30 µM | [4] 25 µM and 22.1 µM | CD69, CD69 (gene 969) 15.1 µM | [9] 28.3 µM and 19.5 µM
